The target in test [1] is Mast/stem cell growth factor receptor Kit (Homo sapiens) (UniProt P10721). To be noted: at 1 µM.
For test [2], the system named is Mast/stem cell growth factor receptor Kit (Homo sapiens), P10721 [D816V]. Conditions: at 0.1 µM.
For test [3] the test system is unchanged. Conditions: at 1 µM.
The subject of test [4] is Mast/stem cell growth factor receptor Kit (Homo sapiens), P10721 [T670I]. Conditions: at 0.1 µM.
For test [5] the test system is unchanged. To be noted: at 1 µM.
Test [6] has as its system Mast/stem cell growth factor receptor Kit (Homo sapiens), P10721 [V560G]. Conditions: at 0.1 µM.
Test [7] shares this test system. Conditions: at 1 µM.
For test [8], the target named is Tyrosine-protein kinase Lck (Homo sapiens) (UniProt P06239). Conditions: at 0.1 µM.
Tyrosine-protein kinase Lck (Homo sapiens), sequence (P06239 2-509 limits assumed): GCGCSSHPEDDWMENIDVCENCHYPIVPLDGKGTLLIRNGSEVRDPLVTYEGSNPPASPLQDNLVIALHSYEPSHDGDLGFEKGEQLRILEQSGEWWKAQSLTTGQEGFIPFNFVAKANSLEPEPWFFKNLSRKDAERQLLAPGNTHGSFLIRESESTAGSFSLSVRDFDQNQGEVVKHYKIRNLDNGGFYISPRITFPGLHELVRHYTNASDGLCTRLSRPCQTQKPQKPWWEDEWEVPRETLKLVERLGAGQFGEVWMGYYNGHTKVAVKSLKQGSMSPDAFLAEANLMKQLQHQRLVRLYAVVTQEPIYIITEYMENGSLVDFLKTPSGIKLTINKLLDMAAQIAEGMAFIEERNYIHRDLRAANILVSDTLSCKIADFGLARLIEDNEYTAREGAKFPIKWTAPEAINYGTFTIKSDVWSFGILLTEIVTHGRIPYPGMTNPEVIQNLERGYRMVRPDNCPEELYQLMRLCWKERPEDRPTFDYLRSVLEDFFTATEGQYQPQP
Test [9] has the same target. Conditions: at 1 µM.
In test [10] the target is Leukocyte tyrosine kinase receptor (Homo sapiens) (UniProt P29376). To be noted: at 0.1 µM.
Leukocyte tyrosine kinase receptor (Homo sapiens), sequence (P29376 whole entry): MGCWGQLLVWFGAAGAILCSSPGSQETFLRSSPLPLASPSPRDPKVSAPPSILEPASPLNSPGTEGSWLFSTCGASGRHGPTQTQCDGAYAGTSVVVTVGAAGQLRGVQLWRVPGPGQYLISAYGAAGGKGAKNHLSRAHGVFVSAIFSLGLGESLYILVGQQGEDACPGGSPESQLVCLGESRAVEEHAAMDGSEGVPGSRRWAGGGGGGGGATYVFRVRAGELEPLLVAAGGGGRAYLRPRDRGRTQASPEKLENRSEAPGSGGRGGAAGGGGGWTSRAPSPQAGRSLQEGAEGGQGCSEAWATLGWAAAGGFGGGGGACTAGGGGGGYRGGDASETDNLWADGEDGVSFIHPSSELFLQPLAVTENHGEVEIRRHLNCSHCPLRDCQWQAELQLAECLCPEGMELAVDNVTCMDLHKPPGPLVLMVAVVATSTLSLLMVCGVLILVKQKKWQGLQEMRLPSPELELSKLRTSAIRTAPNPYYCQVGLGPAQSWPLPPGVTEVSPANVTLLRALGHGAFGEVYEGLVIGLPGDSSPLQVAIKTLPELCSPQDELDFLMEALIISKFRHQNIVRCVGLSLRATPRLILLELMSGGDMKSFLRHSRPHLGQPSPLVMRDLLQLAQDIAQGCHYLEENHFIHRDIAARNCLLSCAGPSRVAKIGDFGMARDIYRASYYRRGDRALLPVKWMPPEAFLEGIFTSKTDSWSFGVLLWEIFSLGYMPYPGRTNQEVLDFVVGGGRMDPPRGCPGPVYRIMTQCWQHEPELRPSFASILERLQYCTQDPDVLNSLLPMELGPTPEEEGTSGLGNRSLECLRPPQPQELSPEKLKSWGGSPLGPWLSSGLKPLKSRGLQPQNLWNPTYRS
For test [11] the target is unchanged. Conditions: at 1 µM.
For test [12], the target named is Tyrosine-protein kinase Lyn (Homo sapiens) (UniProt P07948). To be noted: at 0.1 µM.
Tyrosine-protein kinase Lyn (Homo sapiens), sequence (P07948 2-512 limits assumed): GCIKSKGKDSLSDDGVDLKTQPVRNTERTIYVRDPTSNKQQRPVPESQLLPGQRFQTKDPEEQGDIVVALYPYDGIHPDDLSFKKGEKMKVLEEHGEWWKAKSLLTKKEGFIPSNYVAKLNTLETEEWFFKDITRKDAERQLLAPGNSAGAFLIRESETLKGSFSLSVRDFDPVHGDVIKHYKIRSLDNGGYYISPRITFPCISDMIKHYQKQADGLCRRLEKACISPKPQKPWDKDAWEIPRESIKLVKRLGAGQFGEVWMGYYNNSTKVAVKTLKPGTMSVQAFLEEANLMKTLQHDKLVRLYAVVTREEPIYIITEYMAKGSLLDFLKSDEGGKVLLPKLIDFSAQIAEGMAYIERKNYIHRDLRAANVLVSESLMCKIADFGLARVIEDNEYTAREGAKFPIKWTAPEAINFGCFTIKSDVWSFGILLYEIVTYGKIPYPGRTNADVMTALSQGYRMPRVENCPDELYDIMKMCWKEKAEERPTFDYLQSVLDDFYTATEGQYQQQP
Test [13] shares this target. Conditions: at 1 µM.
The target is the same in test [14]. To be noted: at 0.1 µM. The source holds these as a separate data set.
Test [15] has the same target. Conditions: at 1 µM. The source holds these as a separate data set.
In test [16] the target is T1, Tyrosine-protein kinase Mer (Homo sapiens) (UniProt Q12866).
T1 sequence (whole entry): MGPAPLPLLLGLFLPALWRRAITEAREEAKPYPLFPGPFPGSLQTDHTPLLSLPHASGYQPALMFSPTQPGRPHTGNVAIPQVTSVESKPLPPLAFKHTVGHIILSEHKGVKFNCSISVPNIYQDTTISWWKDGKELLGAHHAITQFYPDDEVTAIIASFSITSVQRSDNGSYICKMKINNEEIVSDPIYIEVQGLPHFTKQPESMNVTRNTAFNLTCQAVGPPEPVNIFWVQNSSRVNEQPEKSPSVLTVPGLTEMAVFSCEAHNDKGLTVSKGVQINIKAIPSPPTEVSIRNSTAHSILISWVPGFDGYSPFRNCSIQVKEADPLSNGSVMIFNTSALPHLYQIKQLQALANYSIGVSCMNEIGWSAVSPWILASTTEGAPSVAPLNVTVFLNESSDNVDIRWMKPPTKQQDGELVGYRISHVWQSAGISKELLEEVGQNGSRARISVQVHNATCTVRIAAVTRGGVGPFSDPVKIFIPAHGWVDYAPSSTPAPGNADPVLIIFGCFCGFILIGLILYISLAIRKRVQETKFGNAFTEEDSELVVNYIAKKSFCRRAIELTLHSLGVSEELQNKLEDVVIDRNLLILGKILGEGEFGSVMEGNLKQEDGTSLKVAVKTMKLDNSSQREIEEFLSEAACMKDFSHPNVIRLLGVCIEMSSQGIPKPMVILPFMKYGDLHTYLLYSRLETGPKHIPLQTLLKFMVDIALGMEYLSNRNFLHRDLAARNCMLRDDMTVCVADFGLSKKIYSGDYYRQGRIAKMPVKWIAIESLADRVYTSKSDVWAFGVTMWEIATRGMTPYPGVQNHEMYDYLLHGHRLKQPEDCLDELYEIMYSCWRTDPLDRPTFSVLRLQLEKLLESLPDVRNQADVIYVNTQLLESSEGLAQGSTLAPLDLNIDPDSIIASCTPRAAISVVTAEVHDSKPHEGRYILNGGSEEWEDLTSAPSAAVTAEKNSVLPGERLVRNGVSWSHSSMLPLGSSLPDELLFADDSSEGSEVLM
To be noted: at 0.1 µM.

Test [17] addresses T1, Tyrosine-protein kinase Mer (Homo sapiens). Conditions: at 1 µM.
Test [18] concerns the target Hepatocyte growth factor receptor (Homo sapiens) (UniProt P08581). To be noted: at 0.1 µM.
For test [19] the target is unchanged. To be noted: at 1 µM.
Test [20] addresses T2, Muscle, skeletal receptor tyrosine-protein kinase (Homo sapiens) (UniProt O15146).
T2 sequence (whole entry): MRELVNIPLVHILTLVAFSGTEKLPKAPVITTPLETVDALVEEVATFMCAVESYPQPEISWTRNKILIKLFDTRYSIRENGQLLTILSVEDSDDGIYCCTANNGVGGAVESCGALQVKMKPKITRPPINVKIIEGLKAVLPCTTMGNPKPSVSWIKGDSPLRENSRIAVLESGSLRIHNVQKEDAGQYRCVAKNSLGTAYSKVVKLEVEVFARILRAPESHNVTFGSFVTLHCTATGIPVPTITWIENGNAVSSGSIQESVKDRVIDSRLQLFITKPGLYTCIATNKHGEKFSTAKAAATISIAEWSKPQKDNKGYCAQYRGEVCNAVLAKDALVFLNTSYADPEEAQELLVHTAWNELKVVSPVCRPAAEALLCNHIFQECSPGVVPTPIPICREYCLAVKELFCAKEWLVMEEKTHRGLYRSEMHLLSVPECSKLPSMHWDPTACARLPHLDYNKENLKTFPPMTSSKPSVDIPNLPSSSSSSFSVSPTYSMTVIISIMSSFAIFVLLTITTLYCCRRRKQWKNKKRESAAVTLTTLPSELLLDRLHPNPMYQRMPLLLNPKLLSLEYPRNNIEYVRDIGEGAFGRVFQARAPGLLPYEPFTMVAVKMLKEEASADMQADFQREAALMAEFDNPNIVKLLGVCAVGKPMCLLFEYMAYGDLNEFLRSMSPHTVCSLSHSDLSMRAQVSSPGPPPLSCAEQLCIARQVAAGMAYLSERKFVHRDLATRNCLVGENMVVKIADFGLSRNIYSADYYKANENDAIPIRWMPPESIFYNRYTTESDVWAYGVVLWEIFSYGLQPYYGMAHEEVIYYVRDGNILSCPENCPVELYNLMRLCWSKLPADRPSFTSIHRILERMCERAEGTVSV
To be noted: at 0.1 µM.

Hepatocyte growth factor receptor (Homo sapiens), sequence (P08581 whole entry): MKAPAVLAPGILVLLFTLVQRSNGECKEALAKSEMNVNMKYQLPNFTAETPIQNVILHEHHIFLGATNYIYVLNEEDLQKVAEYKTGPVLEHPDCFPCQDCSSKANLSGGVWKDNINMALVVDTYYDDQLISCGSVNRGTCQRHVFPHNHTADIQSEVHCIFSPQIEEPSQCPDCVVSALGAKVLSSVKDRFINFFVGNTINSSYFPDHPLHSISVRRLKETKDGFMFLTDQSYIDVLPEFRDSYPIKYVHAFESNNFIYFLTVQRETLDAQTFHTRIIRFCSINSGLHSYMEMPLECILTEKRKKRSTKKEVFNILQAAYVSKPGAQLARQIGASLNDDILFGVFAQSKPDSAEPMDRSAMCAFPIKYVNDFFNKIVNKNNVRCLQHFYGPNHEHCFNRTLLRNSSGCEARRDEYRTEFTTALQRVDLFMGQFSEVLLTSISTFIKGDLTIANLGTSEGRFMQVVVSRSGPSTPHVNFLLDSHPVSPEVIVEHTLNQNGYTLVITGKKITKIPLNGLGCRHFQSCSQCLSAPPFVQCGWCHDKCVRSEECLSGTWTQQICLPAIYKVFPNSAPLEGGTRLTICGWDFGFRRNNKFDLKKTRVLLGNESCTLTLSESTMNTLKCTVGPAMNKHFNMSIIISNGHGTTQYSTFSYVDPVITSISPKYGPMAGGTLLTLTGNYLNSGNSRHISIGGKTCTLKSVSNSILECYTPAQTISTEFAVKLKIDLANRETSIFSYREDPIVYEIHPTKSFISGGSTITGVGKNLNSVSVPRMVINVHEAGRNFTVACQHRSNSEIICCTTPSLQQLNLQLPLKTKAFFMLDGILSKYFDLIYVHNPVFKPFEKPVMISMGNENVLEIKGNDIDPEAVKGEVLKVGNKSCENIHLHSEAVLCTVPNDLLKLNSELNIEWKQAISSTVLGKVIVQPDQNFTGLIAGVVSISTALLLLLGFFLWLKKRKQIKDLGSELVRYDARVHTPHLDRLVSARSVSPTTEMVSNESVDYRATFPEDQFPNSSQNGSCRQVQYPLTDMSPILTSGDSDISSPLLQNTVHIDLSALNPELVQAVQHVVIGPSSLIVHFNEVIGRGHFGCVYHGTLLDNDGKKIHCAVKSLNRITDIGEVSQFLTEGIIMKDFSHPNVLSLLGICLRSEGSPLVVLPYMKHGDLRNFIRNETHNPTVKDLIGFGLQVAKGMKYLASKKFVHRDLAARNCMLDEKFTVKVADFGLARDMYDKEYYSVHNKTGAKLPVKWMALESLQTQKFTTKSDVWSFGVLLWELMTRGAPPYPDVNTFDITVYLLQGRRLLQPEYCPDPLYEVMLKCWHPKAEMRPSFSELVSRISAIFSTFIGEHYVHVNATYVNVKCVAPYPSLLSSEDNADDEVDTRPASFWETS
Mast/stem cell growth factor receptor Kit (Homo sapiens), sequence (P10721 whole entry): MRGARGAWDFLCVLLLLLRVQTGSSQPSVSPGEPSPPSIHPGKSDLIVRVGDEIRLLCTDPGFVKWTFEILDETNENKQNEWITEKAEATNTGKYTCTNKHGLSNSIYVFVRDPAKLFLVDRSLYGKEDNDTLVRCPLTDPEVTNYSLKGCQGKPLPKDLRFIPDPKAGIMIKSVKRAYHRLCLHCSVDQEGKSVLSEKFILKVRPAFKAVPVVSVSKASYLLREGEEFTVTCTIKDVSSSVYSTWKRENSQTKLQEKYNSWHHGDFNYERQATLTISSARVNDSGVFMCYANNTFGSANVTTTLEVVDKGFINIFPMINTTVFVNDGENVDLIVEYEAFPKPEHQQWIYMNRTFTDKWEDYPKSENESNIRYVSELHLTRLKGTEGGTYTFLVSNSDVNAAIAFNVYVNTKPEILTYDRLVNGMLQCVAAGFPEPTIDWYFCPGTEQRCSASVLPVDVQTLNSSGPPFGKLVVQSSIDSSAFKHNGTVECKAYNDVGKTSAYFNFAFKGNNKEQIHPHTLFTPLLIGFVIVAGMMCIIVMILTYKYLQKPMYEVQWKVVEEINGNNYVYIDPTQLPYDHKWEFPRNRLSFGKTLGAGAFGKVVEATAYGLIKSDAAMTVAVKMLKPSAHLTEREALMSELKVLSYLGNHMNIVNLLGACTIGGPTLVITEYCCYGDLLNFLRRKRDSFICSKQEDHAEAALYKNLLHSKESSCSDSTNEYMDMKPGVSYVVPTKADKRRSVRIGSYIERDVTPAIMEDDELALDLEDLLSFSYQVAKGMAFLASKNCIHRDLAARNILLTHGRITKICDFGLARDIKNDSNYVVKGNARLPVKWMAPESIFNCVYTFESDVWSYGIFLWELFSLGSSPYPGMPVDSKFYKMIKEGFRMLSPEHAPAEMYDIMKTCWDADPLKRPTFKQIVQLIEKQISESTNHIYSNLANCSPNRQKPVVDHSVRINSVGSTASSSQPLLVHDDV
Mast/stem cell growth factor receptor Kit (Homo sapiens), P10721 [D816V], sequence (P10721 whole entry D816V): as the sequence (P10721 whole entry) above, with D816V counted along it
Mast/stem cell growth factor receptor Kit (Homo sapiens), P10721 [T670I], sequence (P10721 whole entry T670I): as the sequence (P10721 whole entry) above, with T670I counted along it
Mast/stem cell growth factor receptor Kit (Homo sapiens), P10721 [V560G], sequence (P10721 whole entry V560G): as the sequence (P10721 whole entry) above, with V560G counted along it

For `CC1=C(C(=O)Nc2ccc3[nH]ncc3c2)C(c2ccc3ccccc3c2)CC(=O)N1` (stereo not given), the inhibition (commonly the change of the read-out against control, counted positive when it falls) in [1] was 7.55%; in test [2] it was 0.15%; in [3], -0.63%; in test [4], 1.53%; in [5], 2.53%; in [6], 1.45%. The inhibition in [7] turned out to be 2.17%; in test [8], 21.1%; in test [9] it was 64.3%; in [10] it was 2.82%; in test [11], 3.95%; in test [12] it was 6.74%. Also, the inhibition worked out at 30.8% in test [13]; 4.2% in [14]; 26.2% in [15]; 0.87% in test [16]; 2.79% in test [17]; 8.81% in [18]. The inhibition in test [19] was 40.3%; in test [20] it was 2.08%.

Regarding `CCCN1CCC=C(c2ccc(Nc3nc(Nc4ccccc4C(N)=O)c4cc[nH]c4n3)c(C)c2)C1`, the inhibition in test [1] is 11.6%; in test [2], 7.12%; in [3] it was 3.39%; in test [4], 4.53%; in test [5] it was 0.85%; in [6] it was -4.87%. Further, the inhibition in test [7] is -3.21%; in [8] it was 4.63%; in [9], 7.36%; in test [10], 79.4%; in test [11], 93.9%; in test [12], 2.75%. Further, the inhibition in test [13] was 6.69%; in test [14] it was -0.18%; in [15] it was 2.97%; in test [16], 1.4%; in [17] it was 10.5%; in test [18], 6.76%. The inhibition was 13.1% in test [19] and 4.95% in [20].

As for `CS(=O)(=O)CCNCc1ccc(-c2ccc3ncnc(Nc4ccc(OCc5ccccc5)c(Cl)c4)c3c2)o1`, the inhibition worked out at 1.79% in test [1]; 0.03% in test [2]; 2.97% in [3]; 1.42% in [4]; 1.36% in test [5]; 7.05% in test [6]. Besides, the inhibition in test [7] came out at 1.37%; in [8] it was 1.77%; in [9] it was 9.7%; in test [10], 0.32%; in test [11], 4.23%; in test [12] it was 1.21%. Moreover, the inhibition in [13] was 6.25%; in [14], 1.19%; in [15], 5.08%; in test [16], 4.37%; in test [17], 30.6%; in [18], 5.04%. Moreover, the inhibition was found to be 7.4% in test [19] and 3.89% in [20].

Regarding `NS(=O)(=O)c1cccc(-c2ccc3c(NC(=O)C4CC4)n[nH]c3c2)c1`, the inhibition in [1] is 0.12%; in test [2], 1.16%; in test [3] it was 3.53%; in test [4], -3.61%; in test [5] it was -1.9%; in test [6] it was 1.03%. For the same compound, the inhibition was 4.07% in test [7]; -1.55% in test [8]; 3.43% in test [9]; 0.03% in test [10]; -0.78% in test [11]; 1.09% in [12]. The inhibition in [13] is 1.65%; in [14], 1.19%; in [15] it was 1.05%; in test [16], 0.89%; in test [17] it was 1.03%; in test [18] it was -4.06%. Moreover, the inhibition in [19] is 3.16%; in test [20], 0.75%.

`Fc1cccc(COc2ccc(Nc3ncnc4sc(-c5cccs5)cc34)cc2Cl)c1`: the inhibition in [1] came to 6.67%; in [2], 4.5%; in test [3], 1.72%; in test [4] it was 1.75%; in test [5], 2.96%; in [6], 4.3%. Further, the inhibition in test [7] was 2.12%; in test [8], 0.99%; in [9], 3.56%; in [10], -0.03%; in test [11] it was 1.68%; in test [12] it was 0.57%. For the same compound, the inhibition was 1.59% in [13]; 0.13% in [14]; 2.6% in test [15]; 1.5% in test [16]; 0.96% in test [17]; -1.35% in test [18]. For the same compound, the inhibition in test [19] was -0.09%; in test [20], -0.17%.

As for `COc1ccc(-c2coc3ncnc(N)c23)cc1`, the inhibition in test [1] was 21.7%; in test [2] it was 5.53%; in test [3] it was -0.06%; in test [4] it was 3.49%; in test [5] it was 1.89%; in test [6], 2.72%. Moreover, the inhibition amounted to 7.39% in test [7]; 1.13% in [8]; 6.38% in test [9]; 3.02% in test [10]; 2.3% in [11]; 5.38% in [12]. Further, the inhibition in test [13] turned out to be 5.54%; in [14], 3.09%; in test [15] it was 7.61%; in test [16], 2.63%; in test [17] it was 2.9%; in test [18], 10%. Besides, the inhibition in test [19] turned out to be 6.47%; in test [20], 4.06%.

As to `COc1cccc(-n2ncc3c(N/N=C/c4cccc(F)c4)ncnc32)c1`, the inhibition was 14.1% in test [1]; 4.05% in test [2]; 1.87% in test [3]; 2.67% in test [4]; 7.07% in [5]; -0.18% in test [6]. The inhibition in test [7] was -1.44%; in test [8], 7.82%; in test [9], 40.9%; in test [10], 0.92%; in test [11], 1.7%; in [12], 13.9%. The inhibition in test [13] worked out at 55.9%; in [14], 10.2%; in test [15], 50.7%; in test [16], 0.34%; in test [17], 7.16%; in test [18] it was 7.49%. For the same compound, the inhibition was determined as 17.2% in test [19] and 3.52% in [20].

Values taken from ChEMBL document CHEMBL1961873, “Compounds: GSK PKIS; Assays: Nanosyn kinase panel” (2012).
